Source: PubChem BioAssay AID1159580 (chemical genetic matrix, 2015)
Values joined by “and” are separate entries in the source; they are usually repeats but may differ in a detail not shown here. Identical values can stand only once. Out of some 5,500 compounds screened, about 2,000 (36%) were called active. Another 18% or so got no clear call; they are omitted. Rule as the data show it: active = normalized growth mostly below about 0.91 (no sharp cut-off); inconclusive = no clear call, values can overlap the other calls; inactive = mostly above about 0.92. The list shows a part of the results.

Test: chemical genetic growth profiling, strain panel (AID 1159580);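 also: tested at 20 µM; growth read once vehicle control cultures reached saturation at 30 °C; 1 = growth at the plate median or of vehicle wells; lower values mean less growth of the strain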
Details: S. cerevisiae deletion strains, growth OD

Measured: normalized growth

O=C(O)CC[N+](=O)[O-]
inactive: locus YAL013W, strain DEP1, hits give low values 0.991 and 0.999 | locus YAL021C, strain ccr4, hits give low values 0.987 | locus YAL026C, strain drs2, hits give low values 1.01 | locus YAL030W, strain snc1, hits give low values 1 | locus YAL040C, strain CLN3, hits give low values 0.99 | locus YBL061C, strain skt5, hits give low values 1.01 | locus YBR009C, strain hhf1, hits give low values 1.01 | locus YBR021W, strain FUR4, hits give low values 1.12 | locus YBR023C, strain chs3, hits give low values 1.01 | locus YBR171W, strain sec66, hits give low values 1.01 | locus YBR229C, strain ROT2, hits give low values 1.01 | locus YBR231C, strain swc5, hits give low values 1.02 | locus YBR279W, strain paf1, hits give low values 0.999 | locus YCL011C, strain gbp2, hits give low values 1.02 | locus YCL016C, strain dcc1, hits give low values 1 | locus YCL029C, strain bik1, hits give low values 0.985 | locus YCL061C, strain MRC1 (second series), hits give low values 1 | locus YCL061C, strain MRC1, hits give low values 1 | locus YCL069W, strain vba3, hits give low values 0.996 | locus YCR088W, strain abp1, hits give low values 1 | locus YDL005C, strain med2, hits give low values 1 | locus YDL035C, strain GPR1, hits give low values 0.976 | locus YDL040C, strain nat1, hits give low values 0.988 | locus YDL074C, strain BRE1, hits give low values 0.999 | locus YDL101C, strain DUN1, hits give low values 0.998 | locus YDL134C, strain PPH21, hits give low values 0.997 | locus YDL185W, strain tfp1, hits give low values 0.962 | locus YDL192W, strain arf1, hits give low values 0.974 | locus YDR001C, strain nth1, hits give low values 0.993 | locus YDR069C, strain doa4, hits give low values 1.02 | locus YDR101C, strain arx1, hits give low values 0.986 | locus YDR137W, strain rgp1, hits give low values 0.999 | locus YDR150W, strain NUM1, hits give low values 0.972 and 1 | locus YDR159W, strain sac3, hits give low values 1.02 | locus YDR162C, strain NBP2, hits give low values 1.01 | locus YDR195W, strain ref2 0.977 | locus YDR297W, strain sur2, hits give low values 1.02 | locus YDR318W, strain mcm21, hits give low values 0.984 | locus YDR334W, strain swr1, hits give low values 1.01 | locus YDR335W, strain msn5, hits give low values 1 | locus YDR363W, strain ESC2, hits give low values 1.01 | locus YDR388W, hits give low values 0.993 | locus YDR392W, strain spt3, hits give low values 1.02 | locus YDR502C, strain sam2, hits give low values 0.988 | locus YEL003W, strain gim4, hits give low values 1.02 | locus YEL037C, strain rad23, hits give low values 1 | locus YEL061C, strain CIN8 (second series), hits give low values 1 | locus YEL061C, strain CIN8, hits give low values 0.994 | locus YER002W, strain NOP16, hits give low values 1.01 | locus YER015W, strain faa2, hits give low values 1 | locus YER016W, strain bim1, hits give low values 1.01 | locus YER110C, hits give low values 0.963 | locus YER111C, strain swi4, hits give low values 1.01 | locus YER155C, strain BEM2 (second series), hits give low values 1.03 | locus YER155C, strain BEM2, hits give low values 0.99 | locus YER167W, strain BCK2, hits give low values 0.988 | locus YFR010W, strain ubp6, hits give low values 1.01 | locus YGL078C, strain dbp3, hits give low values 0.979 | locus YGL086W, strain mad1, hits give low values 0.982 | locus YGL167C, strain pmr1, hits give low values 1.01 | locus YGL173C, strain kem1, hits give low values 1.02 | locus YGL227W, strain vid30, hits give low values 1 | locus YGL240W, strain doc1, hits give low values 1.04 | locus YGL248W, strain PDE1, hits give low values 1 | locus YGL253W, strain hxk2, hits give low values 1.01 | locus YGR078C, strain PAC10, hits give low values 0.986 | locus YGR135W, strain pre9, hits give low values 0.997 | locus YGR229C, strain SMI1, hits give low values 0.992 and 1 | locus YGR252W, strain gcn5, hits give low values 0.977 | locus YHR013C, strain ard1, hits give low values 0.997 | locus YHR027C, strain rpn1, hits give low values 0.997 | locus YHR030C, strain SLT2, hits give low values 0.983 and 0.976 | locus YHR079C, strain IRE1 (second series), hits give low values 0.996 | locus YHR079C, strain IRE1, hits give low values 0.976 | locus YHR094C, strain hxt1, hits give low values 0.978 | locus YHR129C, strain ARP1, hits give low values 0.986 | locus YHR142W, strain chs7, hits give low values 1.02 | locus YHR200W, strain rpn10, hits give low values 0.973 | locus YIL066C, strain RNR3, hits give low values 0.981 | locus YIL073C, strain SPO22, hits give low values 0.934 | locus YIL125W, strain kgd1, hits give low values 0.984 | locus YIR030C, strain dcg1, hits give low values 0.986 | locus YJL092W, strain hpr5, hits give low values 1 | locus YJL095W, strain BCK1 (second series), hits give low values 1.01 | locus YJL095W, strain BCK1, hits give low values 1 and 1.01 | locus YJL115W, strain asf1, hits give low values 0.997 | locus YJL129C, strain trk1, hits give low values 1.01 | locus YJL134W, strain LCB3, hits give low values 0.991 | locus YJL154C, strain vps35, hits give low values 0.996 | locus YJL164C, strain tpk1, hits give low values 0.993 | locus YJL166W, strain qcr8, hits give low values 1.02 | locus YJL168C, strain set2, hits give low values 0.99 | locus YJL187C, strain SWE1 (second series), hits give low values 0.982 | locus YJL187C, strain SWE1, hits give low values 1.01 | locus YJR043C, strain POL32, hits give low values 0.98 | locus YJR066W, strain TOR1, hits give low values 0.935
